Source: PubChem BioAssay (EPA / NIEHS)
Records with an inconclusive call do not appear. Calls of active or inactive are those of the source. Rule for the calls, unless noted: active = hit-call score of the fitted dose curve at least 0.9, where 1 is the maximum; inconclusive = response in the unintended direction; inactive = score below 0.9.

Assays:
[1] = Tanguay_ZF_120hpf_JAW_legacy: (Legacy) Oregon State University Tanguay Lab 120 Hour Post-fertilization zebrafish Assay for Jaw Malformation (AID 2283638);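 for AC50: active means more embryos with jaw malformation than DMSO controls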
In short: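 Tropical 5D wild-type embryos, dechorionated with pronase at 4 hpf, were placed singly per well at 6 hpf and statically exposed at 28C until 120 hpf (0.64% DMSO final). Jaw malformation scored as present/absent by brightfield microscopy at 120 hpf, analyzed relative to DMSO.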

[2] = Tanguay_ZF_120hpf_OTIC_legacy: (Legacy) Oregon State University Tanguay Lab 120 Hour Post-fertilization zebrafish Assay for Otic Vesicle Malformation (AID 2283639)
In short: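 Otic vesicle malformation is read as a yes/no morphology call at 120 hpf. Exposure is static at 28C with 0.64% (vol/vol) DMSO; embryos that die are excluded from non-mortality endpoints.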

[3] = Tanguay_ZF_120hpf_PE_legacy: (Legacy) Oregon State University Tanguay Lab 120 Hour Post-fertilization zebrafish Assay for Pericardial Edema (AID 2283640);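 for AC50: potency for increased incidence of pericardial edema versus DMSO baseline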
In short: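 Tropical 5D wild-type zebrafish embryos were exposed statically to 120 hpf at 28C, sealed and foil-covered, in 0.64% DMSO final. Pericardial edema was scored present/absent by brightfield microscopy; dead embryos were not scored.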

[4] = Tanguay_ZF_120hpf_BRAI_legacy: (Legacy) Oregon State University Tanguay Lab 120 Hour Post-fertilization zebrafish Assay for Brain Malformation (AID 2283641)
In short: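 Tropical 5D wild-type zebrafish embryos were exposed statically in sealed, foil-covered plates at 28C until 120 hpf, with 0.64% (vol/vol) final DMSO. Brain malformation was scored present/absent by brightfield microscopy, relative to DMSO baseline.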

[5] = Tanguay_ZF_120hpf_SOMI_legacy: (Legacy) Oregon State University Tanguay Lab 120 Hour Post-fertilization zebrafish Assay for Somite Malformation (AID 2283647)
In short: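 Tropical 5D wild-type zebrafish embryos, dechorionated with pronase at 4 hpf, were placed singly at 6 hpf and statically exposed until 120 hpf at 28C in 0.64% DMSO. Somite malformation was scored present/absent by brightfield microscopy versus DMSO.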

[6] = Tanguay_ZF_120hpf_PFIN_legacy: (Legacy) Oregon State University Tanguay Lab 120 Hour Post-fertilization zebrafish Assay for Pectoral Fin Malformation (AID 2283648);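 note: each larva judged yes or no for fin defect by brightfield with dead larvae skipped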
In short: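 Tropical 5D wild-type embryos, dechorionated with pronase at 4 hpf, were placed singly in wells at 6 hpf and statically exposed until 120 hpf at 28C, sealed and dark, with 0.64% (vol/vol) final DMSO; pectoral fin malformation scored present/absent.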

[7] = Tanguay_ZF_120hpf_CFIN_legacy: (Legacy) Oregon State University Tanguay Lab 120 Hour Post-fertilization zebrafish Assay for Caudal Fin Malformation (AID 2283649)
In short: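 Tropical 5D wild-type embryos, dechorionated with pronase at 4 hpf, were placed singly in wells at 6 hpf and statically exposed to compound at 28C until 120 hpf (0.64% DMSO). Caudal fin malformation was scored present/absent by brightfield microscopy.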

[8] = Tanguay_ZF_120hpf_PIG_legacy: (Legacy) Oregon State University Tanguay Lab 120 Hour Post-fertilization zebrafish Assay for Pigmentation Malformation (AID 2283650)
In short: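 Tropical 5D wild-type zebrafish embryos, dechorionated with pronase at 4 hpf, were exposed singly from 6 hpf to 120 hpf statically at 28C in sealed, dark plates with 0.64% DMSO; pigmentation scored present/absent by brightfield microscopy, fitted against DMSO.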

[9] = Tanguay_ZF_120hpf_CIRC_legacy: (Legacy) Oregon State University Tanguay Lab 120 Hour Post-fertilization zebrafish Assay for Circulatory Malformation (AID 2283651)
In short: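 Using wild-type Tropical 5D zebrafish, we exposed dechorionated embryos from 6 to 120 hpf in embryo medium with 0.64% DMSO. Circulatory defects were scored as present or absent; 5uM trimethyltin chloride served as positive control.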

[10] = read-out: solute carrier (SLC22A6), SLC22A6 (gene 9356); experiment: LTEA_HepaRG_SLC22A6: Life Technologies and Expression Analysis (LTEA) Assay for solute carrier (SLC22A6) using HepaRG (AID 2283653; active = hit-call score of the fitted dose curve at least 0.9, where 1 is the maximum; inactive = score below 0.9); conditions: mRNA level, 48 h; actives raise or lower the signal
In short: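 Differentiated human HepaRG cells were exposed for 48 h in serum-free induction medium to eight concentrations (top 100 uM, half-log steps, 0.5% DMSO), in duplicate. SLC22A6 mRNA was quantified by qRT-PCR, normalised to ACTB, GAPDH and POLR2A, and fitted bidirectionally against DMSO.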

[11] = Tanguay_ZF_120hpf_SWIM_legacy: (Legacy) Oregon State University Tanguay Lab 120 Hour Post-fertilization zebrafish Assay for Swim Bladder Malformation (AID 2283654);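 note: swim bladder malformation in each larva scored yes or no under brightfield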
In short: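 Dechorionated Tropical 5D wild-type embryos, placed singly from 6 hpf, were statically exposed at 28C to 120 hpf with 0.64% DMSO final; swim bladder malformation was scored present/absent by brightfield microscopy, gain of signal relative to DMSO controls.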

[12] = Tanguay_ZF_120hpf_TRUN_legacy: (Legacy) Oregon State University Tanguay Lab 120 Hour Post-fertilization zebrafish Assay for Truncated Body (AID 2283655)
In short: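 Tropical 5D wild-type embryos, dechorionated with pronase at 4 hpf, were placed singly in wells at 6 hpf and statically exposed at 28C until 120 hpf, final DMSO 0.64%. Truncated body was scored present/absent by brightfield microscopy.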

[13] = read-out: solute carrier (SLC10A1), SLC10A1 (gene 6554); experiment: LTEA_HepaRG_SLC10A1: Life Technologies and Expression Analysis (LTEA) Assay for solute carrier (SLC10A1) using HepaRG (AID 2283657; active = hit-call score of the fitted dose curve at least 0.9, where 1 is the maximum; inactive = score below 0.9); conditions: mRNA level, 48 h; actives raise or lower the signal
In short: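 Differentiated HepaRG cells were plated 48 h, then exposed in serum-free induction medium for 48 h to 8 concentrations (top 100 uM, half-log steps, 0.5% DMSO). SLC10A1 mRNA was quantified by qRT-PCR normalized to ACTB, GAPDH, POLR2A; bidirectional fit versus DMSO.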

[14] = read-out: matrix metalloproteinase-1 (MMP1), MMP1 (gene 4312); experiment: LTEA_HepaRG_MMP1: Life Technologies and Expression Analysis (LTEA) Assay for matrix metalloproteinase-1 (MMP1) using HepaRG (AID 2283658; active = hit-call score of the fitted dose curve at least 0.9, where 1 is the maximum; inactive = score below 0.9); conditions: mRNA level, 48 h; actives raise or lower the signal
In short: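 Differentiated HepaRG cells, plated 48 h then switched to serum-free induction medium, were exposed in duplicate for 48 h to eight half-log concentrations up to 100 uM in 0.5% DMSO; MMP1 mRNA measured by qRT-PCR, normalized to ACTB, GAPDH, POLR2A.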

[15] = system: Thyroperoxidase (TPO), gene 54314; experiment: CCTE_Simmons_AUR_rTPO: CCTE's Amplex UltraRed Assay for Thyroperoxidase (TPO) Inhibition, Simmons Lab (AID 2283662);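 for AC50: potency for loss of signal meaning inhibition of peroxidase activity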
In short: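 Endpoint is decreased Amplex UltraRed fluorescence after a 30-min, 37C reaction of rat thyroid microsomes with 300 uM H2O2. Eight test concentrations (5 nM–87.5 uM final) in 0.5% DMSO, three biological replicates each.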

[16] = CCTE_Simmons_CellTiterGLO_HEK293T: Viability Assessment in CCTE's Assays for Thyroperoxidase (TPO) Inhibition, Simmons Lab (AID 2283665);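 for AC50: cells exposed to compound for 24 h before readout; actives reduce ATP signal below DMSO vehicle meaning cytotoxicity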
In short: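 Cytotoxicity counter-screen: human HEK293T cells in low-serum (1% FBS) medium receive test chemical, 5 nM to 87.5 uM final, for 24 h; ATP is quantified by luciferase luminescence.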

[17] = Tanguay_ZF_120hpf_TR_legacy: (Legacy) Oregon State University Tanguay Lab 120 Hour Post-fertilization zebrafish Assay for Touch Response (AID 2283667)
In short: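 Tropical 5D wild-type zebrafish embryos were exposed statically in sealed, foil-covered plates at 28C until 120 hpf, with 0.64% (vol/vol) final DMSO. Touch response was scored as present or absent; embryos that died were not scored.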

[18] = read-out: Cytochrome P450 (CYP24A1_1), CYP24A1 (gene 1591); experiment: LTEA_HepaRG_CYP24A1_1: Life Technologies and Expression Analysis (LTEA) Assay for Cytochrome P450 (CYP24A1_1) using HepaRG (AID 2283671; active = hit-call score of the fitted dose curve at least 0.9, where 1 is the maximum; inactive = score below 0.9); conditions: mRNA level, 48 h; actives raise or lower the signal
In short: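 HepaRG, 48 h exposure, 8-pt half-log series from 100 uM in 0.5% DMSO, duplicates. Readout: TaqMan qRT-PCR of CYP24A1 mRNA, housekeeping-normalized (ACTB/GAPDH/POLR2A). Bidirectional curve fit vs DMSO baseline.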

[19] = Tanguay_ZF_120hpf_NC_legacy: (Legacy) Oregon State University Tanguay Lab 120 Hour Post-fertilization zebrafish Assay for Notochord and Tail Malformation (AID 2283656)
In short: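 Dechorionated 5D zebrafish, 1/well from 6 hpf; static exposure to 120 hpf, 28C, sealed, dark; final DMSO 0.64% v/v. NC scored binary (present/absent); dead embryos not scored. Fit vs DMSO baseline, gain direction.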

[20] = read-out: kallikrein-3 (KLK3), KLK3 (gene 354); experiment: LTEA_HepaRG_KLK3: Life Technologies and Expression Analysis (LTEA) Assay for kallikrein-3 (KLK3) using HepaRG (AID 2283652; active = hit-call score of the fitted dose curve at least 0.9, where 1 is the maximum; inactive = score below 0.9); conditions: mRNA level, 48 h; actives raise or lower the signal
In short: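 Differentiated human HepaRG cells in serum-free induction medium exposed 48 h in duplicate, eight-point half-log series from 100 uM in 0.5% DMSO. KLK3 mRNA by qRT-PCR, normalised to ACTB, GAPDH, POLR2A; bidirectional fit versus DMSO.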

Measured: AC50

Nc1ccc(Cl)cc1N
inactive: [1] | [2] | [3] | [4] | [5] | [6] | [7] | [8] | [9] | [10] | [11] | [12] | [16] | [17]
active: [13] 20.9 µM | [14] 50 µM | [15] 13.1 µM | [18] 30.8 µM

CCOc1cccc(C2(N3CCN(c4ccccc4)CC3)CCC(C)CC2)c1 (stereo not given)
inactive: [1] | [2] | [3] | [4] | [5] | [6] | [7] | [8] | [9] | [11] | [12] | [19] | [17]

ClC1=C(Cl)C2(Cl)C3C(Cl)C=CC3C1(Cl)C2(Cl)Cl (stereo not given)
inactive: [1] | [2] | [3] | [4] | [6] | [8] | [9] | [20] | [10] | [11] | [13] | [14] | [17] | [18]

Cc1ccc([N+](=O)[O-])cc1
inactive: [1] | [2] | [3] | [4] | [5] | [6] | [7] | [8] | [9] | [20] | [10] | [12] | [19] | [13] | [14] | [17] | [18]

COc1cc(C=O)cc2c1[C@H](COC(N)=O)[C@]1(OC(C)=O)ON2C[C@H]2[C@@H]1N2C(C)=O
inactive: [1] | [2] | [3] | [4] | [5] | [6] | [7] | [8] | [9] | [12] | [19]

CCCCC(CC)COC(=O)c1ccc(C(=O)OCC(CC)CCCC)c(C(=O)OCC(CC)CCCC)c1 (stereo not given)
inactive: [1] | [2] | [3] | [4] | [5] | [6] | [7] | [8] | [9] | [11] | [12] | [19] | [16] | [17]
active: [15] 12.7 µM

O=C(Oc1ccc(Br)cc1)N1CCN2CCC1CC2
inactive: [1] | [2] | [4] | [5] | [6] | [7] | [8] | [9] | [12] | [19]
active: [3] 9.47 µM

CCC(C)c1ccc(O)cc1 (stereo not given)
inactive: [1] | [2] | [3] | [4] | [5] | [6] | [7] | [9] | [12] | [19] | [17]
active: [15] 2.88 µM | [16] 43.8 µM

Nc1ccc(Oc2ccc(N)cc2)cc1
active: [15] 0.831 µM
inactive: [1] | [2] | [3] | [4] | [5] | [6] | [7] | [8] | [9] | [11] | [19] | [16] | [17]

C=CCc1ccc2c(c1)OCO2
inactive: [1] | [3] | [4] | [5] | [6] | [7] | [8] | [12] | [19] | [17]
active: [15] 36.4 µM | [16] 66.7 µM

O=C(Nc1ccccc1)c1ccccc1I
active: [1] 50.4 µM | [3] 43.5 µM | [6] 47.3 µM | [7] 45 µM | [9] 76.6 µM
inactive: [4] | [5] | [8] | [12] | [19] | [17]

CC(C)COC(=O)c1ccccc1C(=O)OCC(C)C
active: [1] 29.7 µM | [5] 50.6 µM | [6] 45.5 µM
inactive: [3] | [4] | [7] | [8] | [9] | [20] | [10] | [12] | [19] | [13] | [14] | [17] | [18]

c1ccc2c(c1)oc1ccccc12
inactive: [1] | [2] | [3] | [5] | [6] | [7] | [8] | [9] | [12] | [19] | [17]

OCCCl
inactive: [1] | [3] | [4] | [5] | [6] | [7] | [8] | [9] | [11] | [19] | [17]

CN(C)c1ccc(C(=O)c2ccc(N(C)C)cc2)cc1
active: [1] 23.4 µM | [3] 22.7 µM | [4] 48.7 µM | [5] 28.4 µM | [6] 17.2 µM | [9] 9.77 µM | [11] 30.1 µM | [15] 8.94 µM | [16] 43.8 µM | [17] 43.3 µM
inactive: [7] | [12] | [19]

CC(C)(C)OOC(=O)c1ccccc1
inactive: [1] | [3] | [4] | [5] | [6] | [7] | [8] | [9] | [12]

Cc1ccc(N=C=O)cc1N=C=O
inactive: [1] | [3] | [4] | [5] | [6] | [7] | [9] | [12] | [19] | [16] | [17]
active: [15] 16.9 µM

CCCCOC(=O)c1ccccc1C(=O)OCc1ccccc1
inactive: [1] | [3] | [4] | [5] | [6] | [7] | [9] | [12] | [19] | [15] | [17]
active: [16] 8.68 µM

ClCCOCCCl
inactive: [1] | [3] | [4] | [5] | [6] | [7] | [8] | [9] | [11] | [12] | [19] | [17]
